Several values for one entry are separate records, joined by “and”; a condition that tells them apart may be missing. Equal values may be shown once. About 2,000 (36%) of roughly 5,500 compounds were called active. Inconclusive results (about 18%) are left out. Cut-off read from the data, not from the text of the source: active = normalized growth mostly below about 0.91 (no sharp cut-off); inconclusive = no clear call, values can overlap the other calls; inactive = mostly above about 0.92. Some of the results follow.
Experiment: chemical genetic growth profiling, strain panel (AID 1159580);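 note: tested at 20 µM; growth read once vehicle control cultures reached saturation at 30 °C; 1 = growth at the plate median or of vehicle wells; lower values mean less growth of the strain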
Conditions: S. cerevisiae deletion strains, growth OD

Measured: normalized growth

CC1=C(O)C(=O)C=C2C1=CC=C1[C@@]2(C)CC[C@@]2(C)[C@@H]3C[C@](C)(C(=O)O)CC[C@]3(C)CC[C@]12C
inactive: locus YBR021W, strain FUR4, hits give low values 0.859 | locus YDL185W, strain tfp1, hits give low values 0.943 | locus YKL009W, strain mrt4, hits give low values 0.908 | locus YKL085W, strain MDH1 (second series), hits give low values 0.941 | locus YKL085W, strain MDH1, hits give low values 0.941 | locus YNL298W, strain CLA4, hits give low values 0.918 | locus YNL322C, strain KRE1 (second series), hits give low values 0.937 | locus YOL012C, strain htz1 0.278
active: locus YAL021C, strain ccr4, hits give low values 0.56 | locus YAL026C, strain drs2, hits give low values 0.51 | locus YAL030W, strain snc1, hits give low values 0.573 | locus YBL061C, strain skt5, hits give low values 0.479 | locus YBR009C, strain hhf1, hits give low values 0.375 | locus YBR023C, strain chs3, hits give low values 0.42 | locus YBR171W, strain sec66, hits give low values 0.812 | locus YBR229C, strain ROT2, hits give low values 0.623 | locus YBR231C, strain swc5, hits give low values 0.307 | locus YBR279W, strain paf1, hits give low values 0.527 | locus YCL011C, strain gbp2, hits give low values 0.433 | locus YCL016C, strain dcc1, hits give low values 0.592 | locus YCL029C, strain bik1, hits give low values 0.493 | locus YCL061C, strain MRC1, hits give low values 0.611 | locus YCL069W, strain vba3, hits give low values 0.611 | locus YCR088W, strain abp1, hits give low values 0.64 | locus YDL005C, strain med2, hits give low values 0.509 | locus YDL035C, strain GPR1, hits give low values 0.391 | locus YDL040C, strain nat1, hits give low values 0.848 | locus YDL074C, strain BRE1, hits give low values 0.195 | locus YDL101C, strain DUN1, hits give low values 0.264 | locus YDL134C, strain PPH21, hits give low values 0.44 | locus YDL192W, strain arf1, hits give low values 0.568 | locus YDR001C, strain nth1, hits give low values 0.806 | locus YDR069C, strain doa4, hits give low values 0.327 | locus YDR101C, strain arx1, hits give low values 0.665 | locus YDR137W, strain rgp1, hits give low values 0.238 | locus YDR159W, strain sac3, hits give low values 0.403 | locus YDR162C, strain NBP2, hits give low values 0.098 | locus YDR195W, strain ref2 0.348 | locus YDR297W, strain sur2, hits give low values 0.429 | locus YDR318W, strain mcm21, hits give low values 0.523 | locus YDR334W, strain swr1, hits give low values 0.353 | locus YDR335W, strain msn5, hits give low values 0.522 | locus YDR388W, hits give low values 0.683 | locus YDR392W, strain spt3, hits give low values 0.101 | locus YDR502C, strain sam2, hits give low values 0.521 | locus YEL003W, strain gim4, hits give low values 0.489 | locus YEL037C, strain rad23, hits give low values 0.769 | locus YEL061C, strain CIN8 (second series), hits give low values 0.403 | locus YEL061C, strain CIN8, hits give low values 0.391 | locus YER015W, strain faa2, hits give low values 0.429 | locus YER016W, strain bim1, hits give low values 0.565 | locus YER110C, hits give low values 0.766 | locus YER111C, strain swi4, hits give low values 0.329 | locus YER155C, strain BEM2 (second series), hits give low values 0.342 | locus YER155C, strain BEM2, hits give low values 0.254 | locus YER167W, strain BCK2, hits give low values 0.334 | locus YFR010W, strain ubp6, hits give low values 0.657 | locus YGL078C, strain dbp3, hits give low values 0.905 | locus YGL086W, strain mad1, hits give low values 0.619 | locus YGL167C, strain pmr1, hits give low values 0.706 | locus YGL173C, strain kem1, hits give low values 0.27 | locus YGL227W, strain vid30, hits give low values 0.571 | locus YGL240W, strain doc1, hits give low values 0.646 | locus YGL248W, strain PDE1, hits give low values 0.369 | locus YGL253W, strain hxk2, hits give low values 0.485 | locus YGR135W, strain pre9, hits give low values 0.557 | locus YGR252W, strain gcn5, hits give low values 0.5 | locus YHR013C, strain ard1, hits give low values 0.273 | locus YHR027C, strain rpn1, hits give low values 0.423 | locus YHR030C, strain SLT2, hits give low values 0.248 and 0.76 | locus YHR079C, strain IRE1 (second series), hits give low values 0.659 | locus YHR079C, strain IRE1, hits give low values 0.732 | locus YHR094C, strain hxt1, hits give low values 0.721 | locus YHR129C, strain ARP1, hits give low values 0.349 | locus YHR142W, strain chs7, hits give low values 0.309 | locus YHR200W, strain rpn10, hits give low values 0.749 | locus YIL066C, strain RNR3, hits give low values 0.308 | locus YIL073C, strain SPO22, hits give low values 0.623 | locus YIL125W, strain kgd1, hits give low values 0.812 | locus YIR030C, strain dcg1, hits give low values 0.552 | locus YJL092W, strain hpr5, hits give low values 0.7 | locus YJL095W, strain BCK1 (second series), hits give low values 0.372 | locus YJL095W, strain BCK1, hits give low values 0.211 and 0.783 | locus YJL115W, strain asf1, hits give low values 0.856 | locus YJL129C, strain trk1, hits give low values 0.35 | locus YJL134W, strain LCB3, hits give low values 0.692 | locus YJL154C, strain vps35, hits give low values 0.776 | locus YJL164C, strain tpk1, hits give low values 0.316 | locus YJL166W, strain qcr8, hits give low values 0.312 | locus YJL168C, strain set2, hits give low values 0.866 | locus YJL187C, strain SWE1 (second series), hits give low values 0.142 | locus YJR043C, strain POL32, hits give low values 0.385 | locus YJR066W, strain TOR1, hits give low values 0.792 | locus YKL068W, hits give low values 0.895 | locus YKL160W, strain elf1, hits give low values 0.541 | locus YKL190W, strain CNB1, hits give low values 0.315 | locus YKR001C, strain vps1, hits give low values 0.13 | locus YKR026C, strain gcn3, hits give low values 0.852 | locus YKR091W, strain srl3, hits give low values 0.843 | locus YLL001W, strain dnm1, hits give low values 0.617 | locus YLL026W, hits give low values 0.74 | locus YLL041C, strain sdh2, hits give low values 0.764 | locus YLR027C, strain aat2, hits give low values 0.502 | locus YLR039C, strain RIC1, hits give low values 0.157 | locus YLR058C, strain SHM2, hits give low values 0.224 | locus YLR102C, strain apc9, hits give low values 0.83 | locus YLR113W, strain HOG1, hits give low values 0.472 | locus YLR221C, strain rsa3, hits give low values 0.419 | locus YLR258W, strain gsy2, hits give low values 0.541 | locus YLR262C, strain YPT6 (second series), hits give low values 0.149 | locus YLR262C, strain YPT6, hits give low values 0.182 | locus YLR268W, strain sec22, hits give low values 0.355 | locus YLR320W, strain mms22, hits give low values 0.256 | locus YLR330W, strain CHS5, hits give low values 0.253 | locus YLR342W, strain FKS1 (second series), hits give low values 0.336 | locus YLR342W, strain FKS1, hits give low values 0.387 | locus YLR357W, strain rsc2, hits give low values 0.731 | locus YLR370C, strain arc18, hits give low values 0.704 | locus YLR371W, strain rom2, hits give low values 0.418 | locus YLR384C, strain iki3, hits give low values 0.759 | locus YLR418C, strain cdc73, hits give low values 0.176 | locus YML016C, strain PPZ1, hits give low values 0.547 | locus YML032C, strain rad52, hits give low values 0.533 | locus YML120C, strain ndi1, hits give low values 0.608 | locus YML124C, strain tub3, hits give low values 0.738 | locus YMR058W, strain fet3, hits give low values 0.0928 | locus YMR078C, strain ctf18, hits give low values 0.472 | locus YMR125W, strain sto1, hits give low values 0.827 | locus YMR129W, hits give low values 0.795 | locus YMR205C, strain PFK2, hits give low values 0.337 | locus YMR223W, strain ubp8, hits give low values 0.581 | locus YMR231W, strain pep5, hits give low values 0.365 | locus YMR263W, strain SAP30, hits give low values 0.561 | locus YMR307W, strain GAS1, hits give low values 0.252 | locus YNL067W, strain RPL9B, hits give low values 0.518 | locus YNL071W, strain lat1, hits give low values 0.11 | locus YNL183C, strain NPR1, hits give low values 0.728 | locus YNL209W, strain ssb2, hits give low values 0.303 | locus YNL233W, strain BNI4, hits give low values 0.287 | locus YNL248C, strain rpa49, hits give low values 0.708 | locus YNL250W, strain rad50, hits give low values 0.887 | locus YNL271C, strain bni1, hits give low values 0.882 | locus YNL307C, strain MCK1, hits give low values 0.093 | locus YNR049C, strain mso1, hits give low values 0.781 | locus YNR052C, strain pop2, hits give low values 0.664 | locus YOL147C, strain pex11, hits give low values 0.137 | locus YOR001W, strain rrp6, hits give low values 0.678 | locus YOR061W, strain CKA2, hits give low values 0.509 | locus YOR069W, strain VPS5, hits give low values 0.638 | locus YOR070C, strain gyp1, hits give low values 0.449 | locus YOR080W, strain dia2, hits give low values 0.674 | locus YOR083W, strain WHI5, hits give low values 0.624 | locus YOR106W, strain vam3, hits give low values 0.244 | locus YOR136W, strain idh2, hits give low values 0.765 | locus YOR144C, strain elg1, hits give low values 0.304 | locus YOR184W, strain ser1, hits give low values 0.173 | locus YOR231W, strain MKK1, hits give low values 0.75 | locus YOR265W, strain rbl2, hits give low values 0.552 | locus YOR270C, strain vph1, hits give low values 0.236 | locus YOR290C, strain snf2, hits give low values 0.249 | locus YOR316C, strain cot1, hits give low values 0.698 | locus YPL051W, strain arl3, hits give low values 0.209 | locus YPL078C, strain atp4, hits give low values 0.528 | locus YPL106C, strain sse1, hits give low values 0.435 | locus YPL240C, strain hsp82, hits give low values 0.444 | locus YPL241C, strain CIN2, hits give low values 0.565 | locus YPL256C, strain CLN2, hits give low values 0.663 | locus YPR119W, strain clb2, hits give low values 0.61 | locus YPR141C, strain kar3, hits give low values 0.886 | locus YPR163C, strain tif3, hits give low values 0.257 | locus YPR167C, strain met16, hits give low values 0.538 | strain wtn01, hits give low values 0.436
